BoNT-A LC inh2 – blocks Botulinum neurotoxin A light chain protease. multiplex microsphere protease substrate cleavage, flow cytometry. inhibition, % at 10 µM. actives 0.17% (n = 360,000). AID 588499; note: plate controls were buffer without enzyme for full effect and enzyme alone for no effect
MazEF act – activators of E. coli MazEF toxin-antitoxin RNase; P0AE70; FAM/BHQ RNA-DNA oligo cleavage fluorescence, 5 h; activation, % at 20 µM; actives 0.32% (n = 350,000); AID 504720; in the data active = activation above about 50%
Target sequence (P0AE70 whole entry, looked up): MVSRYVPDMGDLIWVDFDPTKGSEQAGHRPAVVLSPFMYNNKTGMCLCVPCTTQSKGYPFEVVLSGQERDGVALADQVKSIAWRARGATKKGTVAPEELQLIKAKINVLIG
Bead autofluor – counter-screen for toxin protease inhibitors: compound fluorescence. compound autofluorescence counterscreen, microsphere flow cytometry; hits give high values. actives 3.1% (n = 360,000). fluorescence intensity (concentration not given with the values); in the data active = fluorescence intensity above about 16000; inconclusive = no clear call, values can overlap the other calls
Anthrax LF prot – blocks Bacillus anthracis lethal factor protease; P15917; multiplex microsphere protease cleavage assay, LF; inhibition, % at 10 µM; actives 0.12% (n = 360,000); AID 588501; note: plate controls were buffer without enzyme for full effect and enzyme alone for no effect
BoNT F protease – blocks Botulinum neurotoxin F light chain protease; Multiplex microsphere protease cleavage assay, flow cytometry; inhibition, % at 10 µM; actives 0.22% (n = 360,000); AID 588497; in the data active = inhibition above about 35%, passing the limit was not always enough; inconclusive = no clear call, values can overlap the other calls; note: plate controls were buffer without enzyme for full effect and enzyme alone for no effect
An asterisk follows results filed as active; ? = inconclusive; . = not tested or not shown. A selection: hits, their analogues and other compounds. The true share with any hit is near 3.6%. Cut-off read from the data, not from the text of the source, unless noted: active = inhibition above about 30%; inconclusive = no clear call, values can overlap the other calls; inactive = below that.

SMILES	BoNT-A LC inh2	MazEF act	Bead autofluor	Anthrax LF prot	BoNT F protease
CC1(C)CC(=O)C(CSC(=O)c2ccccc2)C(=O)C1	0	-7	2921	-2	3
O=C(NCC1CC1)c1csc(COCCO)n1	0	.	3026	-1	-6
COc1ccc(N(CC(=O)NCc2ccc(C)cc2)S(=O)(=O)c2c(C)noc2C)cc1	0	9	5142	-2	3
O=C1C(c2ccc(F)cc2)N(Cc2ccc3c(c2)OCO3)C(=O)CN1C1CCCCC1 (stereo not given)	-1	1	20863*	-6	-1
Cc1ccc2cc3c(N)c(C(=O)Nc4c(C)[nH]c(=O)[nH]c4=O)sc3nc2c1	9	205*	6869	9	2
O=c1c(-c2ccccc2)cocc1-c1ccccc1	0	3	2794	2	4
N#C/C(=C(/O)c1ccc(C(=O)c2ccccc2)cc1)c1nc2ccccc2[nH]1	-1	6	4804	4	-4
Cc1cc2ccccc2n1CCNC(=O)c1ccc(S(=O)(=O)N2CCOCC2)cc1	29	-2	1079	-100	-128
CCC(CC)C(=O)Nc1cccc(S(=O)(=O)c2cccc(NC(=O)C(CC)CC)c2)c1	-1	5	16846*	-1	-1
Cc1ccc2c(c1C)NC(=O)C2(O)CC(=O)c1ccc2c(c1)OCO2 (stereo not given)	?	-9	16395*	-3	0
Cc1cc(C)n2nc(CCc3ccccc3)nc2n1	0	6	23082*	0	3
O=C1CC(N2CCN(c3ccc(Cl)c(Cl)c3)CC2)C(=O)N1 (stereo not given)	-1	-3	21082*	-3	-2
COc1ccc(-c2c(C(=O)O)nc3ccccc3c2C(=O)O)cc1	0	1	16308*	-3	0
CCOC(=O)c1ccc(COC(=O)c2ccc3c(c2)-c2ccccc2C3=O)cc1	2	-5	5898	-6	-12
CCOC(=O)c1c(C)n(C)c2ccc(O)c(CN(C)C)c12	0	-2	2493	1	1
CCOc1nc(Nc2cc(Cl)ccc2OC)nc(OCC)n1	-1	-8	2470	-5	-4
CCOc1ccc(NC(=S)N2CCC(C(=O)c3ccc(OC)cc3)CC2)cc1	0	7	3067	0	-2
COc1ccccc1Nc1ncccc1C(=O)NCc1ccccc1	-1	19	20309*	-3	-3
O=C(CSc1nnc(-c2cccs2)n1-c1ccccc1)N1CCOCC1	0	2	4043	-2	9
COc1ccc([N+](=O)[O-])cc1NC(=O)c1ccco1	0	2	4706	-4	6
Cn1c(=O)c2c(nc(SCCN3CCOCC3)n2Cc2cccc3ccccc23)n(C)c1=O	0	-4	19656*	-5	0
COc1cccc(C(C(=O)NC2CCCCC2)N(C(=O)CNC(=O)c2ccco2)c2cccnc2)c1 (stereo not given)	-1	-4	5447	-2	-1
CN(C)S(=O)(=O)c1cccc(NC(=O)c2sccc2-c2ccccc2)c1	1	2	4988	0	5
CCCCNc1oc(-c2cccs2)nc1S(=O)(=O)c1ccccc1	4	-1	22130*	0	5
O=C1C(Br)=Cc2cccc3cccc1c23	59*	-113	2984	30*	12
SMILES	BoNT-A LC inh2	MazEF act	Bead autofluor	Anthrax LF prot	BoNT F protease
O=C(C1CC(=O)N(C2CCCCCCC2)C1)N1CCC2(CC1)OCCO2 (stereo not given)	-8	2	22759*	0	-10
COc1ccc(OC)c(CNC(=O)c2[nH]c(C(F)(F)F)nc2-c2ccccc2)c1	-2	.	4510	-7	-12
CC1(C)CC(=O)C2=C(C1)N(Cc1ccco1)C(=O)C2(NC(=O)c1cccnc1)C(F)(F)F (stereo not given)	?	9	20736*	-3	-1
CNc1c([N+](=O)[O-])cnn1-c1ccccc1Cl	0	1	23635*	-1	0
O=C(CSc1nnc(-c2cccnc2)n1Cc1ccco1)Nc1nc(-c2ccc(F)cc2)cs1	0	-2	20486*	-2	0
CS(=O)(=O)N1CCN(c2ccccc2NC(=O)c2ccc(-c3ccc(Br)cc3)o2)CC1	0	0	16514*	-5	-1
COCCNC(=O)C1(C)CCCN(C(=O)c2cc(OC)c(OC)c(OC)c2)C1 (stereo not given)	0	.	3032	-3	-2
CCCN1CCc2c(sc(NC(=O)C3CCN(S(=O)(=O)c4cccs4)CC3)c2C(N)=O)C1	0	22	5912	-4	2
CN(C)c1ccc(/C=C/[N+](=O)[O-])cc1	50*	-14	5524	22	48*
C=C(C)CNC(=S)N/N=C(\C)c1ccc(-n2ccnc2)cc1	-1	-2	19874*	0	-2
CCOC(=O)C(C)Sc1ncc(OC)c(Sc2ccc(Cl)cc2)n1 (stereo not given)	-6	-8	24632*	-2	-10
COc1ccc(NC(=O)CN2C(=O)NC(C)(Cc3ccc(OC)c(OC)c3)C2=O)cc1 (stereo not given)	0	1	3745	6	0
CC(=O)C1=CN(Cc2ccccc2)CCC1=O	0	-6	3642	-3	-5
CCOC(=O)c1c[nH]c2c(C)cc(C)cc2c1=O	?	2	20267*	-1	-2
CC1CCCCN1C(=O)COC(=O)C1CCN(S(=O)(=O)c2ccc3c(c2)OCCO3)CC1 (stereo not given)	-46	4	17025*	-8	-80
CC(C)(C)NS(=O)(=O)c1ccc(NS(C)(=O)=O)cc1	?	6	16636*	-1	-3
CCN1C(C)=C(C)S/C1=C1\SC(=S)N(C2CCCCC2)C1=O	3	354*	2309	0	0
COc1ccc(C2C(C(C)=O)=C(O)C(=O)N2CCc2ccccc2)c(OC)c1 (stereo not given)	0	-10	16192*	-1	-4
COc1ccc(-c2csc(N(Cc3ccco3)C(=O)c3cccs3)n2)cc1	-1	64*	4258	-10	-8
O=S(=O)(Cc1ccc(Cl)cc1)N1CCN(Cc2ccccc2)CC1	0	0	11054	-3	-3
O=C(CSc1ccc2nnc(-c3ccccn3)n2n1)Nc1ccccc1C(F)(F)F	1	-19	4008	0	3
O=C(NCCN1CCCCC1)Nc1ccccc1	-3	1	24890*	1	-9
Cc1ccc(S(=O)(=O)N2[C@@H](c3cccc(Cl)c3)C(C(=O)O)=CC[C@H]2c2ccc(C(C)C)cc2)cc1	-1	5	4038	-3	-3
c1ccc(-c2nnc(CSc3nnc(-c4cccs4)o3)o2)cc1	1	2	22467*	-3	4
Cc1cc(-n2c(=O)c(C#N)cc3c(=O)n4cccc(C)c4nc32)no1	2	4	21724*	-4	5

From PubChem
